Drawing on PubChem BioAssay AID602440 (Sanford-Burnham Center for Chemical Genomics, 2012), this text covers inhibition for 59 molecules.

Each structure is given as a SMILES string. Out of some 360,000 compounds screened, about 2,300 (0.64%) were called active. The full list was thinned out, with actives kept by preference. Values without a mark were called inactive. Cut-off read from the data, not from the text of the source: active = inhibition mostly above about 40% (no sharp cut-off); inactive = mostly below about 27%.

In the test the target is Sentrin-specific protease 8 (Homo sapiens) (UniProt Q96LD8). Description: human SENP8 protease inhibitors, primary screen, biochemical, fluorescence, Nedd8 protein substrate, uHTS (AID 602440). The note with it: recombinant SENP8, Nedd8 substrate fluorescence; at 20 µM; active compounds read high.
Sequence of Sentrin-specific protease 8 (Homo sapiens) (Q96LD8 whole entry, looked up): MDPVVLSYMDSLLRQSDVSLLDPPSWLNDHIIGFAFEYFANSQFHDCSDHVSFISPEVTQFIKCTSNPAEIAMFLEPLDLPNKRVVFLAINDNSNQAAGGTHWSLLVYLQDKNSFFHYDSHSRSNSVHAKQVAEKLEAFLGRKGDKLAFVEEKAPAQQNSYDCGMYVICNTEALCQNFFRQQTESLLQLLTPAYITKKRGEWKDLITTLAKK
For `O=C(c1cccnc1)N(c1cc2sc(=O)oc2c2ccccc12)S(=O)(=O)c1ccccc1`, the inhibition was 7.7%. Regarding `Cc1cc(C)cc(NC(=O)NC2CCCCCCC2)c1`, the inhibition is 1.8%. On to `COc1ccc(Br)cc1/C=N/Nc1ccc(S(=O)(=O)Nc2ccccc2C(=O)O)cc1[N+](=O)[O-]`, for which the inhibition is 46.4% (active).

With `Cc1cc(-c2ccccc2)nc(N2CCC(C(=O)NC34CC5CC(CC(C5)C3)C4)CC2)n1`, the inhibition is -325%. In the case of `COc1ccc(N(CC(=O)NCCSCc2cccc(Cl)c2)S(C)(=O)=O)cc1` it was 16.9%; in that of `COc1cccc(-c2nn(-c3ccccc3)cc2/C=C(\C#N)C(=O)NCCCn2ccnc2)c1`, -266%. As to `C[C@H](NC(=O)CC[C@H]1O[C@@H](n2ccc(=O)[nH]c2=O)[C@H](O)[C@@H]1O)c1cccc2ccccc12`, the inhibition was 20.1%. In the case of `Cc1ccc(C(=O)COC(=O)CCCC(=O)NC2CCCCC2)cc1[N+](=O)[O-]` it was 19.6%; in that of `CCOc1ccc(NCCC(=O)c2ccc3c(c2)OCO3)cc1`, 37.1% (active); in that of `COc1cc(NC(=O)c2cc([N+](=O)[O-])ccc2Br)ccc1NC(=O)c1ccco1`, 32.3%. As for `O=[N+]([O-])c1ccc(N2CCN(S(=O)(=O)c3ccc4ccccc4c3)CC2)cc1NCc1ccco1`, the inhibition is 28.5%. As to `O=C(CCC(=O)OCc1cccc(C(=O)Oc2ccccc2)c1)Nc1cccc2ccccc12`, the inhibition is -5.4%. Regarding `Cc1oc2c(C)c3oc(=O)c(CC(=O)N[C@@H](CC(C)C)C(=O)N[C@@H](Cc4ccccc4)C(=O)O)c(C)c3cc2c1C`, the inhibition was -222%. Under `N#Cc1cccc(NC(=O)c2cc(C3CCCCN3C(=O)CCc3ccccc3)on2)c1` (centres undefined) stands 8.1%; under `CCN(C(=O)CSc1ncnc2sccc12)c1c(N)n(Cc2ccccc2)c(=O)[nH]c1=O`, -25%; under `CCCCNC(=S)N/N=C1\CCCCc2ccccc21`, 21.8%.

For the molecule `O=C(Cn1ccc(=O)[nH]c1=O)Nc1ccc(C(=O)O)c(O)c1`, the inhibition is 7.9%. As to `COC(=O)C(C)n1cnc2c(nnn2-c2ccc(F)cc2)c1=O` (centres undefined), the inhibition was 4.4%.

Regarding `CN1CCN(S(=O)(=O)c2ccc(N3CCN(c4ccccc4O)CC3)c([N+](=O)[O-])c2)CC1`, the inhibition was 39.2% (active). `CN1C2CCC1CC(NC(=O)c1ccc([N+](=O)[O-])cc1)C2` (centres undefined): the inhibition is 17.8%. As to `Cc1cc(F)ccc1NC(=S)NCCc1ccccc1`, the inhibition was 8%.

With `CCOC(=O)C(C)n1cnc2c(nnn2-c2ccc(F)cc2)c1=O` (centres undefined), the inhibition was 6.3%. Consider `CN(C)CCCn1c(SCCN2C(=O)c3ccccc3C2=O)nc2ccccc2c1=O`, for which the inhibition was 2.7%. For `CCCCCCCCCCCCCCCC(=O)OC/C=C(C)/C=C/C=C(C)/C=C/C1=C(C)CCCC1(C)C`, the inhibition is 40.9% (active). With `CCN(CC)S(=O)(=O)c1ccc(N2CCOCC2)c(NC(=O)C2CSC3(C)CCC(=O)N23)c1` (centres undefined), the inhibition is -11.2%. Regarding `O=C(N/N=C/c1ccc(Br)o1)c1cncc(Br)c1`, the inhibition is -18.2%. Turning to `Cc1[nH]n(C)c(=O)c1N=Nc1ccc(S(C)(=O)=O)cc1`, the inhibition was 28.1%. In the case of `COc1cc2[nH]c(=S)n(Cc3ccc(C)o3)c(=O)c2cc1OC` it was 20%; in that of `Cc1sc2ccccc2c1CNC[C@H]1O[C@@H](n2ccc(=O)[nH]c2=O)[C@H](O)[C@@H]1O`, 50.2% (active); in that of `CN=C(Nc1cccc(S(=O)(=O)N2CCOCC2)c1)c1ccccc1`, 9.5%. Under `Cc1noc(C)c1NC(=O)Nc1ccc2c(c1)C(=O)N([C@H](C)CO)C[C@H](C)[C@@H](CN(C)S(=O)(=O)c1cn(C)cn1)O2` stands -6%; under `CCOC(=O)CNC(=O)CN1C(=O)CCSc2ccccc21`, 16.5%. Consider `O=C(Cn1cc(-c2nnnn2-c2ccc(Cl)cc2)c(=O)c2ccccc21)c1ccccc1`, for which the inhibition is 26.2%. Consider `COc1ccc(C(=O)CCc2ccccc2O)c(OC)c1`, for which the inhibition is 9.3%. In the case of `Nc1cccc(S(=O)(=O)Nc2ccc(SC(F)F)cc2)c1`, the inhibition is 5.2%. Under `CCCOc1cccc(C(=O)Nc2ccccc2C(=O)N2CCN(C)CC2)c1` stands 4.7%; under `COc1ccccc1C(=O)NC(=S)Nc1ccc(N2CCOCC2)cc1`, 14.8%. As for `CCc1[nH]nc(C(=O)N2CCCC(CO)(Cc3ccc(F)cc3F)C2)c1C` (centres undefined), the inhibition was 3.5%. Regarding `O=C(NCc1ccco1)/C(=C/c1cccc([N+](=O)[O-])c1)NC(=O)c1ccco1`, the inhibition was 15.2%. As for `O=C1c2ccccc2C(=O)C1C(=O)C1CC1`, the inhibition was 37.6% (active).

For `CN(C(=O)CN1C(=O)/C(=C/c2ccc(Cl)cc2)SC1=S)C1CCS(=O)(=O)C1` (centres undefined), the inhibition was 23.9%.

Turning to `NCCCCC(C(=O)O)N(C(=O)OCc1ccccc1)C(=O)OCc1ccccc1` (centres undefined), the inhibition was 15.2%. With `CC1CC2=C(CC1/C=N/NC(N)=S)C(C)(C)CCC2` (centres undefined), the inhibition was 12.2%. Under `CCOCCCn1c(NN)nc2ccccc2c1=O` stands 34% (active); under `Nc1ccc2[nH]c(=S)sc2c1`, -81.4%; under `COc1ccc2c(c1)N(C)/C(=C1/SC(=S)N(NC(C)=O)C1=O)S2`, 1.5%. As to `CC(NC(=O)C1CCC(CNc2c(N3CCOCC3)c(=O)c2=O)CC1)c1ccccc1` (centres undefined), the inhibition is 9.1%.

As for `Cc1ccc(S(=O)(=O)N2CCN(CC(=O)N/N=C/c3ccc(Br)s3)CC2)cc1`, the inhibition is 6%. Regarding `COc1ccc(-c2c(NC(=O)c3ccco3)oc3ccc(Cl)cc3c2=O)cc1`, the inhibition was -71.5%. In the case of `COc1cc(C(=S)N2CCOCC2)cc(OC)c1OC(=O)c1cc([N+](=O)[O-])cc([N+](=O)[O-])c1` it was 40.9% (active); in that of `Nc1c(C(=O)c2cccs2)sc2nsc(SCCN3CCCCC3)c12`, 16.8%. In the case of `NC(=O)COC(=O)c1cc(S(=O)(=O)N2CCN(c3ccccc3)CC2)ccc1Cl` it was 14.7%. Take `O=C(CCN1C(=O)COc2ccccc21)NCCCN1CCN(c2ccc(F)cc2)CC1`: the inhibition is 12.7%. Take `COc1ccc2[nH]c3c(c2c1)CCN1C(=O)C(CC(=O)NCCc2ccccn2)C[C@H](C(=O)N2CCOCC2)[C@@]31C` (some centres undefined): the inhibition is -3.3%. In the case of `Cc1ccccc1C(=O)NNC(=O)CN1C(=O)c2ccccc2C1=O`, the inhibition was 21.1%.

Regarding `O=C(NCCCN1CCN(c2ccc(F)cc2)CC1)Nc1ccc([N+](=O)[O-])cc1`, the inhibition is 44.8% (active). With `O=[N+]([O-])c1ccccc1NCc1ccccc1Cl`, the inhibition is 46.6% (active). For `O=C1C=C(NS(=O)(=O)c2ccccc2)C(=O)c2ccccc21`, the inhibition is 51.3% (active).

As for `O=C(c1cc2cc(Br)cc(Br)c2oc1=O)N1CCOCC1`, the inhibition is -4.2%.

One may read the inhibition as the drop in the measured response relative to a control, in per cent.
